The results in this text go back to PubChem BioAssay AID2156 (Johns Hopkins Ion Channel Center, 2009).

Among all 310,000 compounds or so, about 3,400 (1.1%) were called active. Only a selection was taken, and actives are over-represented in it overall. Unmarked numbers belong to inactive results.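 The calls were made as follows: active = fluorescence ratio B-score at most minus 3 library SDs, with starting brightness B-score within 2 library SDs (cut at about -5.5 in these data); inactive = the rest, inconclusive results apart.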 Peptide text beside a SMILES is read from it. * marks the point of attachment. OPac = O=C(CO*)c1ccccc1; Bz = O=C(c1ccccc1)*

The target in the experiment is Potassium voltage-gated channel subfamily KQT member 2 (Rattus norvegicus) (UniProt O88943). The experiment in a line: KCNQ2 channel blockers in CHO-K1 cells – cell-based, FluxOR thallium flux, B-score, primary screen (AID 2156). The conditions noted are these: 20 min, at 10 µM; hits give low values.
Chain of Potassium voltage-gated channel subfamily KQT member 2 (Rattus norvegicus) (O88943 whole entry, looked up): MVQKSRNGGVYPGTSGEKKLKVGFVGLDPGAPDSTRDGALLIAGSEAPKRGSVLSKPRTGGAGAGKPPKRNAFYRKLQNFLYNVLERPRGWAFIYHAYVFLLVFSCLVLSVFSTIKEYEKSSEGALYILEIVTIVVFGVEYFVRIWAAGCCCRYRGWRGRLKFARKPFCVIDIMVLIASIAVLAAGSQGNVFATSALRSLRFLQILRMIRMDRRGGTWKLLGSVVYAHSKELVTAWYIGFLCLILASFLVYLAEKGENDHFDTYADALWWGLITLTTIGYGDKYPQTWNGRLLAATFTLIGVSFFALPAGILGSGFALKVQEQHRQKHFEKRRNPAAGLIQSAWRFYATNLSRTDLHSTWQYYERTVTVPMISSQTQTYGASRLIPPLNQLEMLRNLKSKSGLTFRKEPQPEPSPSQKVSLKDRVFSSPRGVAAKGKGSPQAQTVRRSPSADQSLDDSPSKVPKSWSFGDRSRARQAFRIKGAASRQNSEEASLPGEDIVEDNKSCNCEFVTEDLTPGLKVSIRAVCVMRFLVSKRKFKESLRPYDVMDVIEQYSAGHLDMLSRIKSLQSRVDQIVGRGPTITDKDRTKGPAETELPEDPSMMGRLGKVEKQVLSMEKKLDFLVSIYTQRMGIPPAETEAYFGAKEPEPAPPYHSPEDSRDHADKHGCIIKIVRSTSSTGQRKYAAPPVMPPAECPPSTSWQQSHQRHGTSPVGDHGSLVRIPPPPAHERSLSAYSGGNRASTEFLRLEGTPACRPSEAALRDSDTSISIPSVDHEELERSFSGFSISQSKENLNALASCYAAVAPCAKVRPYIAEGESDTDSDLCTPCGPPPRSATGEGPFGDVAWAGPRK
With `Cc1ccc(Cl)cc1NC(=O)c1ccccn1`, the B-score was -3.49.
As to `CCOC(=O)CSC1=C(C#N)C(c2ccco2)C(C(=O)OCc2ccccc2)=C(C)N1` (configuration not stated), the B-score is -2.55.
To `Cc1ccccc1NC(=O)CNc1ccccc1N1CCCCC1` belongs -5.56 (active).
Regarding `O=C(CNC(=O)c1ccccc1)NCC(=O)OCC(=O)c1ccccc1` (Bz-Gly-Gly-OPac), the B-score entry is “inactive”.
Consider `CN(C)Cc1ccccc1C1(O)c2ccccc2CSc2ccccc21` (configuration not stated), for which the B-score is -7.67 (active).
Regarding `c1ccc2c(CSCc3nc4ccccc4[nH]3)cccc2c1`, the B-score was -4.3.
The same measure for `Cc1c(C)n2c(SCC(=O)N3CCCC3)nnc2[nH]c1=O`: -0.73; for `Cc1ccc2c(c1)N(CC(=O)N(Cc1ccccn1)Cc1ccco1)C(=O)C(C(C)C)O2` (configuration not stated): -7.54 (active); for `Cc1ccc(CNS(=O)(=O)CCNC(=O)c2ccccc2)cc1`: “inactive”.
The same measure for `Cc1ccc(S(=O)(=O)N2CCN(C(=O)c3ccc(-n4cncn4)c([N+](=O)[O-])c3)CC2)cc1`: -0.29; for `COc1ccc(NC(=O)c2cc(-c3cc(OC)c(OC)c(OC)c3)nc3ccccc23)c(OC)c1`: -5.97 (active); for `COCCCN(C(=O)CSCc1ccc(C)cc1)c1c(N)n(Cc2ccccc2)c(=O)[nH]c1=O`: “inactive”.
The same measure for `CC(=O)N1CCN(C(=O)c2cc(-c3ccc(Cl)s3)nc3ccccc23)CC1`: “inactive”; for `CCN1CCN(c2ccc(S(=O)(=O)N3CCCCC3)cc2NC(=O)c2cccc(NC(C)=O)c2)CC1`: “inactive”.
In the case of `CCCc1cc(=O)[nH]c2nnc(SCC(=O)Nc3nnc(SCC)s3)n12`, the B-score result was “inactive”.
For the compound `Cc1cccc(NC(=O)C2CCCN2S(=O)(=O)c2ccc(F)cc2)c1C` (configuration not stated), the B-score was -3.21.
The same measure for `COc1ccc(-c2[nH]nc(-c3ccccc3)c2-c2nc3ccccc3[nH]2)cc1`: -7.31 (active); for `O=C(Nc1ccccc1Cl)Nn1cnnc1`: “inactive”.
To `COc1ccccc1NC(=O)COC(=O)c1ccccc1SCC(=O)N1CCCC1` belongs “inactive”; to `COc1cc(NC(=O)CSC(=S)N2CCCC2)c(OC)cc1Cl`, “inactive”.
To `CCOC(=O)c1c(NC(=O)C(C)Sc2c[nH]c3ccccc23)sc2c1CCC2` (configuration not stated) belongs -4.14.
On to `O=C1N[C@@H](Cc2ccccc2)C(=O)N2[C@H]1C[C@]1(Br)c3ccccc3N(S(=O)(=O)c3ccccc3)[C@H]21`, for which the B-score result is “inactive”.
To `CCCCn1c(N)c(N(Cc2ccccc2OC)C(=O)COc2cc(C)ccc2Cl)c(=O)[nH]c1=O` belongs -0.97; to `CCC1(c2ccccc2)NC(=O)N(CC(=O)c2ccc3c(c2)OCO3)C1=O` (configuration not stated), “inactive”.
To `Cc1onc(-c2ccccc2Cl)c1C(=O)NCCn1ccc2ccccc21` belongs -5.59 (active); to `Cc1cc(OCC(=O)N(C)c2c(N)n(Cc3ccccc3)c(=O)[nH]c2=O)c(C(C)C)cc1Cl`, -0.02.
Regarding `COC(=O)c1ccc(C(NC(=O)OCc2ccccc2)/C(F)=C/[C@@H](C)C(=O)O)cc1` (some centres not stated), the B-score was -1.01.
